Results filed as inconclusive are left out. Values without a mark were called inactive. The source made the active and inactive calls. The call rests on the fitted dose curve; in most records, active means well fitted curve in the direction sought with a large enough effect; inconclusive means small, poorly fitted or top-dose-only effect, or another doubt; inactive means no such curve, though single readings can be large or run the other way.
On the % scale 0 is the no-effect control and ±100 the full control effect; potency means the concentration at half of the fitted maximal effect.

The assay can be described thus: qHTS Assay for Identifying Gametocytocidal Compounds (AID 743244).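 On max response: actives lower the fluorescent signal which means gametocytes are killed.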 To be noted: P. falciparum 3D7 stage III-V gametocytes, alamarBlue, 72 h; max response: stronger effect = lower value. From the text: Malaria cases and deaths have dropped 50% in 29 countries since 2000 due to the combined effects of long-lasting insecticidal bednets, indoor residual spraying, and artemisinin-based combination therapies (ACTs). This success has raised hopes for malaria eradication and consequently stimulated interest in developing new reagents that block gametocyte transmission such as novel and safe gametocytocidal drugs. However, previous drug development efforts have focused primarily on the asexual parasites that cause symptoms, but not malaria transmission. Consequently, patients can remain infectious for weeks after the clearance of asexual parasites and clinical symptoms. To be transmitted from person to person via a mosquito, the parasites must switch from asexual to sexual development and produce male and female gametocytes. Malaria gametocytes consist of five stages (I, II, III, IV and V). The late stage gametocytes (III, IV and V) are difficult to be cultured in vitro and the long lifespan of mature gametocytes allows them being transmitted from host to mosquitoes unless they are completely eliminated by gametocytocidal agents. To identify gametocytocidal compounds which are capable of killing late stage P. falciparum gametocytes, a high throughput gametocyte viability assay was employed. This assay uses oxidoreduction indicator, alamarBlue, as a general measure of metabolic activity of gametocytes. Within live cells, the nonfluorescent resazurin is reduced to resorufin, a bright red fluorescence dye. Fluorescence decreases upon treatment of gametocytocidal compounds. P. falciparum gametocyte (3D7 strain) was used in this study.
The 1536-well gametocycidal viability assay was based on the previous method of Tanaka et al. Stage III-V gametocytes were tested against three compound libraries, including 4265 compounds from NCGC pharmaceutical collection, 400 from Malaria Box library, and 550 from an internal collection of kinase inhibitors. Briefly, 2.5 ul/well incomplete medium was dispensed into each well of 1,536-well plates using the Multidrop Combi followed by 23 nl compound transferring using the NX-TR Pintool (WAKO Scientific Solutions, San Diego, CA). Then, 2.5 ul/well of gametocytes was dispensed with a seeding density of 20,000 cells/well using the Multidrop Combi. The assay plates were incubated for 72 h at 37C with 5% CO2. After addition of 5 ul/well of 2X AlamarBlue dye (Life Technologies, cat. no. DAL1100), the plates were incubated for 24 h at 37C with 5% CO2 and then were read in a fluorescence detection mode (Ex = 525 nm, Em = 598 nm) on a ViewLux plate reader (PerkinElmer).
(qHTS replaces the single test concentration by a dilution series.)
As to `C[C@H]1O[C@@H](n2cc(F)c(=O)[nH]c2=O)[C@H](O)[C@H]1O`, the max response was 6.51%.

`CCCCn1c(=O)n(Cc2ccccc2F)c(=O)c2[nH]c(Cc3ccc(NC(C)=O)cc3)nc21`: the max response is 66.3%. On the same count and under the same terms, the result for `Cc1cc2c(cc1C1(c3ccc(C(=O)O)cn3)CC1)C(C)(C)CCC2(C)C` reads 8.43%; that for `Cn1cc(-c2ccc3nnc(Sc4ccc5ncccc5c4)n3n2)cn1`, -16.9%; that for `OCCn1cc(-c2ccc3c(c2)CCC3=NO)c(-c2ccncc2)n1`, 8.08%. On the same count and under the same terms, the result for `O=C(O)Cc1cccc(OCCCN(Cc2cccc(C(F)(F)F)c2Cl)CC(c2ccccc2)c2ccccc2)c1` reads 0.38%; that for `O=C(Nc1cccc(Cl)c1)Nc1ncc(CCNc2ncnc3ccsc23)s1`, 5.02%. The same measure, in the same setting: then `COC(=O)Nc1ccc(-c2nc(N3CCOCC3)c3cnn(C4CCN(C(=O)OC)CC4)c3n2)cc1`, with 6.16%. Regarding `CC(C)Oc1cc(Nc2nc(N[C@@H](C)c3ccc(F)cn3)ncc2Cl)[nH]n1`, the Potency was 2.35 µM (active). With `CCNC(=O)c1noc(-c2cc(C(C)C)c(O)cc2O)c1-c1ccc(CN2CCOCC2)cc1`, the Potency is 0.0469 µM (active). Turning to `NCC1CCC(C(=O)O)CC1` (stereo not given), the max response was -0.776%. With `CC(C)CN(C[C@@H](O)[C@H](Cc1ccccc1)NC(=O)O[C@H]1CO[C@H]2OCC[C@H]21)S(=O)(=O)c1ccc(N)cc1`, the max response was -5.35%. On the same count and under the same terms, then `CC(C)(CO)[C@@H](O)C(=O)NCCC(=O)O`, with -8.71%.

As to `O=C1C(CCC(O)c2ccc(F)cc2)C(c2ccc(O)cc2)N1c1ccc(F)cc1` (stereo not given), the max response was 8.66%. Regarding `Cc1ccc(C(=O)N(CCCN)[C@@H](c2nc3cc(Cl)ccc3c(=O)n2Cc2ccccc2)C(C)C)cc1`, the Potency was 18.7 µM (active). As for `Cc1c(C(=O)Nc2ccc(N3C[C@@H](C)O[C@@H](C)C3)nc2)cccc1-c1ccc(OC(F)(F)F)cc1`, the max response was 0.51%. In the case of `N#CC(c1ccc(Cl)cc1)c1c(Cl)cc(-n2ncc(=O)[nH]c2=O)cc1Cl` (stereo not given), the max response is -5.57%. In the case of `CC1=C[C@@H]2[C@@H]([C@@H](O)C[C@@]3(C)[C@H]2C[C@@H](C)[C@]3(O)C(=O)CO)[C@@]2(C)Cc3cnn(-c4ccccc4)c3C=C12`, the max response was -28.3%. Consider `COc1c(C)cnc(Cn2cnc3c(Cl)nc(N)nc32)c1C`, for which the Potency was 23.5 µM (active).

As for `CCCCCCCCCCCCCC(=O)N[C@H](CO)[C@H](O)c1ccc([N+](=O)[O-])cc1`, the max response is -2.76%. Same read-out and setting: then `O=C(O)c1nc(=O)[nH]c(=O)[nH]1`, with 15.4%. In the case of `Clc1ccc(COC(Cn2ccnc2)c2ccc(Cl)cc2Cl)c(Cl)c1` (stereo not given), the Potency was 4.48 µM (active). Take `NS(=O)(=O)c1cc(Cl)c(Cl)c(S(N)(=O)=O)c1`: the max response was -4.73%. The same measure, in the same setting: the result for `CN1CCN2c3ncccc3Cc3ccccc3C2C1` (stereo not given) reads 6.21%; that for `CN(C)CCN(Cc1ccc(Cl)cc1)c1ccccn1`, 18.2%; that for `CNC(=O)c1cc(Oc2ccc(NC(=O)Nc3ccc(Cl)c(C(F)(F)F)c3)c(F)c2)ccn1`, 21.4%. For `CS(=O)(=O)c1ccc(C2=C(c3ccccc3)C(=O)OC2)cc1`, the max response was 3.44%. The same measure, in the same setting: the result for `Cc1csc(-c2nnc(Nc3ccc(Oc4ncccc4-c4ccnc(N)n4)cc3)c3ccccc23)c1` reads 10.6%. Consider `Nc1ccc(-c2ccc3ncc4ccc(=O)n(-c5cccc(C(F)(F)F)c5)c4c3c2)cn1`, for which the Potency is 0.027 µM (active). For `CCCCc1ccc(NS(=O)(=O)c2ccc(C)c(C(=O)N3CCN(c4cccc(C)c4C)CC3)c2)cc1`, the max response was 17%. On the same count and under the same terms, then `CCc1cc(-c2n[nH]c(C)c2-c2ccc3c(c2)OCCO3)c(O)cc1O`, with -4.02%. Turning to `COc1ccc(-c2nc3ccc(C4=NNC(=O)CC4C)cc3[nH]2)cc1` (stereo not given), the max response was 13.2%. Regarding `CC(O)=C(C#N)C(=O)Nc1ccc(C(F)(F)F)cc1`, the max response is 27.1%. For the compound `O=C(Nc1ccc(OC(F)(F)F)cc1)c1sccc1NCc1ccnc2ccccc12`, the max response is 8.87%.

Turning to `CCCCOCCOc1nc(-c2ccc(C(=O)O)c(F)c2)sc1C`, the max response is 43.8%. With `CN(C)CCN(C)C(=O)c1ccc(NC(=O)Nc2ccc(-c3nc(N4CCOCC4)c4ccn(CC(F)(F)F)c4n3)cc2)cc1`, the Potency is 23.5 µM (active). As to `CC(C)(C)c1[nH]cnc1C=c1[nH]c(=O)c(=Cc2ccccc2)[nH]c1=O`, the max response is -26.5%. Take `CCC(=O)N1CCN(c2ccc(-n3c(=O)ccc4cnc5ccc(-c6cnc7ccccc7c6)cc5c43)cc2C(F)(F)F)CC1`: the Potency is 5.26 µM (active).

As for `CCCCN(CCCC)CC(O)c1cc(Cl)cc2c1-c1ccc(Cl)cc1C2=Cc1ccc(Cl)cc1` (stereo not given), the Potency is 0.059 µM (active). As for `O=C(Nc1cccc2c(=O)cc(-c3nn[nH]n3)oc12)c1ccc(OCCCCc2ccccc2)cc1`, the max response is 38.4%.
